Measured values: PubChem BioAssay AID449729 (Southern Research Specialized Biocontainment Screening …, 2010)
Active and inactive are the calls of the source. No rule for the calls is given here.

Molecular target: Large T antigen (Simian virus 40) (UniProt P03070)
Experiment: large T antigen ATP hydrolysis inhibition – biochemical, ADP-Hunter, purified TAg, synthesized compounds, set 2 (AID 449729)
Settings: purified TAg ATPase, ADP-Hunter fluorescence; series mostly up to 100 µM

Large T antigen (Simian virus 40), sequence (P03070 whole entry, looked up): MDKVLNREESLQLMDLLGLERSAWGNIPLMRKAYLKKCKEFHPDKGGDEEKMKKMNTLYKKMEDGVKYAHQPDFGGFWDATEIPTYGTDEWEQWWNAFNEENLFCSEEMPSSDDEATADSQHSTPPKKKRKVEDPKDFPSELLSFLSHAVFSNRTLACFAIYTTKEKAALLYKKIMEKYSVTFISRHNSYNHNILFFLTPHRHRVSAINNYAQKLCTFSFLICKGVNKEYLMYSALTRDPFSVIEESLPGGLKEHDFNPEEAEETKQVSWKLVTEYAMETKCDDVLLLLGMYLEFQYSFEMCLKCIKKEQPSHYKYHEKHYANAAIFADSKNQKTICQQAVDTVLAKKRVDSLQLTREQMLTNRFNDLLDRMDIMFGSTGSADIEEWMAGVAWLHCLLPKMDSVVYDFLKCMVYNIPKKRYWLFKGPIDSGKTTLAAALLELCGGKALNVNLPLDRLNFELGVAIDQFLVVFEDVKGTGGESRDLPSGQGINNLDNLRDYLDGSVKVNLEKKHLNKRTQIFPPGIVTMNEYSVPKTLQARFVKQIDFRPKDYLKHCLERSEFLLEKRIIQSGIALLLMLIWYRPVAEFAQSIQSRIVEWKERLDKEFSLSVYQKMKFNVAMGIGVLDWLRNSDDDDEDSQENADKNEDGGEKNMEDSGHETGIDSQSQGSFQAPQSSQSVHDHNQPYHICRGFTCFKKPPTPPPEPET

Compound	outcome
Oc1ccc(C2(c3ccc(O)cc3)CC2)cc1	inactive
C=C(c1ccccc1Cl)c1ccccc1Cl	inactive
COc1cccc(C(C)(O)c2cccc(OC)c2)c1	inactive
C=C(c1ccc(F)cc1)c1ccc(F)cc1	inactive
C=C(c1ccc(Cl)cc1)c1ccc(Cl)cc1	inactive
CC(C)(c1ccc(O)cc1)c1cccc(O)c1	inactive
C=C(c1ccc(Br)cc1)c1ccc(Br)cc1	inactive
C=C(c1cccc(OC)c1)c1cccc(OC)c1	inactive
